What all share (assay): DAPPL (digital affinity profiling via proximity ligation, sequencing); 10 mM Tris-HCl pH 7.5, 50 mM NaCl, 1 mM DTT, 4% glycerol, room temperature, 30 min; GST-TFs on glutathione beads, 16-mer random dsDNA library, 0.1% formaldehyde crosslink after washing; high values mean tight binding
Experiment [1] has as its target T1, FLI1 (Homo sapiens, UniProt Q01543 1-452).
T1 sequence: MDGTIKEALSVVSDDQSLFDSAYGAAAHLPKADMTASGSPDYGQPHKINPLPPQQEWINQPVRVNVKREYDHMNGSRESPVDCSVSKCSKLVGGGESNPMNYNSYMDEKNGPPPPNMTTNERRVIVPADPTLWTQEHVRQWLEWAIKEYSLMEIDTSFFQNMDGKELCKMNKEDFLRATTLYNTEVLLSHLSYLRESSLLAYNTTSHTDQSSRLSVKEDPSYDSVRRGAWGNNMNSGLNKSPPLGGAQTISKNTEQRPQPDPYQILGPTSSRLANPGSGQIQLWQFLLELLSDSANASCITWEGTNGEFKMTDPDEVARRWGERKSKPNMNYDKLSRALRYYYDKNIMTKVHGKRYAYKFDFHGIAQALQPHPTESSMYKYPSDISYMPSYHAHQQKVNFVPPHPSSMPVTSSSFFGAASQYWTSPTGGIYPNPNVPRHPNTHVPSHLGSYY
Conditions: protein: recombinant; tags: N-terminal GST; dsDNA, one strand shown. The gist of the method: (§1)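 Binding signal is given per hexamer as its read frequency for a factor divided by its frequency in the tag-only sample. GST-fused human transcription factors were expressed in yeast, captured on glutathione beads, barcoded with DNA and pooled with that sample, then incubated with 200 nmole of a 16-mer random double-stranded DNA library in Tris/NaCl/DTT/glycerol buffer for 30 min at room temperature. The pools were then washed, crosslinked, proximity-ligated, amplified by PCR and sequenced on an Illumina NextSeq500.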

Experiment [2] has as its target T2, ELK1 (Homo sapiens, UniProt P19419 1-428).
T2 sequence: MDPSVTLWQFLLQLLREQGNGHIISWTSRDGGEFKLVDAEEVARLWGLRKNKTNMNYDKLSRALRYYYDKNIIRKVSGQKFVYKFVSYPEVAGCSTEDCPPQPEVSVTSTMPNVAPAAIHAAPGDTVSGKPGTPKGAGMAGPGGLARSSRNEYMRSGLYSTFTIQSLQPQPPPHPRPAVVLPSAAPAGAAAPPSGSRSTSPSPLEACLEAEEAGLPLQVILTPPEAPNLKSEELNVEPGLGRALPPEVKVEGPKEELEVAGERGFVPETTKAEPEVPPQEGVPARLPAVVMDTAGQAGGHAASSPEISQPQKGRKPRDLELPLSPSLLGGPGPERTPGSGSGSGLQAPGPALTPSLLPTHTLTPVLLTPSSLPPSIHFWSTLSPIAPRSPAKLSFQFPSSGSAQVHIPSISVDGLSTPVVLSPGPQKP
The following applies: protein: recombinant; tags: N-terminal GST; dsDNA, one strand shown. A digest of the protocol: as §1

Experiment [3] deals with T3, GABPA (Homo sapiens, UniProt Q06546 1-454).
T3 sequence: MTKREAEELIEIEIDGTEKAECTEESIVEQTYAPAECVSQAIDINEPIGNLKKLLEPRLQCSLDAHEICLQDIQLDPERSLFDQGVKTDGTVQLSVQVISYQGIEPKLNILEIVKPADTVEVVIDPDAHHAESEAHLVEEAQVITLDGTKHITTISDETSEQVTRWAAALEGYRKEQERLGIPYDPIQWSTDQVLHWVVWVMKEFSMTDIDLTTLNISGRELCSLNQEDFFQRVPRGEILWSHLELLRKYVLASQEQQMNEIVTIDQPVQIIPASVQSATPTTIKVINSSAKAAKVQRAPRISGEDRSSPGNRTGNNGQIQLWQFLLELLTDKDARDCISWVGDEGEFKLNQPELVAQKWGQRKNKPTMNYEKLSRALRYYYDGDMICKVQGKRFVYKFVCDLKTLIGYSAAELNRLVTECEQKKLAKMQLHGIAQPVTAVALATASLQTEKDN
Conditions: protein: recombinant; tags: N-terminal GST; dsDNA, one strand shown. The gist of the method: as §1

The target of experiment [4] is T4, ERG (Homo sapiens, UniProt P11308 1-479).
T4 sequence: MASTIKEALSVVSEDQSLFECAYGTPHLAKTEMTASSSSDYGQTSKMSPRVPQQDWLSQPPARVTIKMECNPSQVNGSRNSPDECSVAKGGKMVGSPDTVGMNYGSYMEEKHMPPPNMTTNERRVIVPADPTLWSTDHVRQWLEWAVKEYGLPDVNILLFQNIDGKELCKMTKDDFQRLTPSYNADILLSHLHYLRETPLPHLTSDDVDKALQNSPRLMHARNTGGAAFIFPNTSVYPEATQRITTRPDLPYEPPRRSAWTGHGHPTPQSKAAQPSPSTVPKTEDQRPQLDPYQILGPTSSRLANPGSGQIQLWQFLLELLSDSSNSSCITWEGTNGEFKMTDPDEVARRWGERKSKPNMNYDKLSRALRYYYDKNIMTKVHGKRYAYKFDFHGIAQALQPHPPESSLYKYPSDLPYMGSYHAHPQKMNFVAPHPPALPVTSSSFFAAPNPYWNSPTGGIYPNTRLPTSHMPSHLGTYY
The following applies: protein: recombinant; tags: N-terminal GST; dsDNA, one strand shown. A digest of the protocol: as §1

Experiment [5] has as its target ELF1 (Homo sapiens, UniProt P32519 1-619). Conditions: protein: recombinant; tags: N-terminal GST; dsDNA, one strand shown. The gist of the method:
as §1

Experiment [6] concerns the target T5, EHF (Homo sapiens, UniProt Q9NZC4 1-300).
T5 sequence: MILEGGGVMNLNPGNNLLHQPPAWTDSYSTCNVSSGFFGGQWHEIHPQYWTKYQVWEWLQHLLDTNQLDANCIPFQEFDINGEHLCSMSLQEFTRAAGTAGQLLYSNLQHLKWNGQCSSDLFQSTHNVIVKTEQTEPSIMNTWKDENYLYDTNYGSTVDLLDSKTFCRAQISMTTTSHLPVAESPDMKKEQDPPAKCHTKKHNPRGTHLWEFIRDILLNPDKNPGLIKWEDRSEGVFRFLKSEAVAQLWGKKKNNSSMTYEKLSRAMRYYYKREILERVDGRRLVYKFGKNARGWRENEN
Conditions: protein: recombinant; tags: N-terminal GST; dsDNA, one strand shown. The gist of the method:
as §1

Experiment [7] deals with SPI1 (Homo sapiens, UniProt P17947 1-270). The following applies: protein: recombinant; tags: N-terminal GST; dsDNA, one strand shown. A digest of the protocol: as §1
Experiment [8] has as its target SPIB (Homo sapiens, UniProt Q01892 1-262). The following applies: protein: recombinant; tags: N-terminal GST; dsDNA, one strand shown. The gist of the method:
as §1

Experiment [9] concerns the target T6, ELK3 (Homo sapiens, UniProt P41970 1-407).
T6 sequence: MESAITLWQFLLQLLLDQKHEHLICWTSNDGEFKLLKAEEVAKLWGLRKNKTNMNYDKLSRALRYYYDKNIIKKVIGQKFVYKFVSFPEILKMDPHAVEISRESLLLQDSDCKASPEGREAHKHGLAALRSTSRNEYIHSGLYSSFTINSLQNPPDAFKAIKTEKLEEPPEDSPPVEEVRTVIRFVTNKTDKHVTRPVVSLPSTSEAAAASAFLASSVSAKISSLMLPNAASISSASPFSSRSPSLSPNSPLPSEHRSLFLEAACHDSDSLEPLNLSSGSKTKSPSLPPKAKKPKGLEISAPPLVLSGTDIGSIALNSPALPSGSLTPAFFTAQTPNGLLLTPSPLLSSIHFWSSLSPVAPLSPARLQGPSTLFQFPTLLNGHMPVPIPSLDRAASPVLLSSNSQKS
The following applies: protein: recombinant; tags: N-terminal GST; dsDNA, one strand shown. The gist of the method: as §1

Experiment [10] has as its target T7, FEV (Homo sapiens, UniProt Q99581 1-238).
T7 sequence: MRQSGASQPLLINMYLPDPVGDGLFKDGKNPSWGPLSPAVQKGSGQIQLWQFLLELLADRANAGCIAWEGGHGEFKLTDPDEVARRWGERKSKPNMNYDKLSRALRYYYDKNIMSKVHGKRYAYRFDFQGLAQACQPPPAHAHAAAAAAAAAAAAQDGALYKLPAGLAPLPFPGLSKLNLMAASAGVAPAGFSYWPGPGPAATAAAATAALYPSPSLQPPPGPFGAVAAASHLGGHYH
Conditions: protein: recombinant; tags: N-terminal GST; dsDNA, one strand shown. A digest of the protocol: as §1

In experiment [11] the target is ETV5 (Homo sapiens, UniProt P41161 1-510). The following applies: protein: recombinant; tags: N-terminal GST; dsDNA, one strand shown. A digest of the protocol: as §1
Experiment [12] deals with HSF1 (Homo sapiens, UniProt Q00613 1-529). The following applies: protein: recombinant; tags: N-terminal GST; chain copies: 3; dsDNA, one strand shown. A digest of the protocol:
as §1

The target in experiment [13] is T8, SPIC (Homo sapiens, UniProt Q8N5J4 1-248).
T8 sequence: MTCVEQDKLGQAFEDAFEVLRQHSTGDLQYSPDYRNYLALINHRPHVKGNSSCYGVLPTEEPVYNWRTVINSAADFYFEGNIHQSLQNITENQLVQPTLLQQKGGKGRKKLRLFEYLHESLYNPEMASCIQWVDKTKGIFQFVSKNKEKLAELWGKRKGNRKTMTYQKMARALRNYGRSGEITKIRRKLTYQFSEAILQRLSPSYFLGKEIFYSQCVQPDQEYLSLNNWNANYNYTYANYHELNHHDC
The following applies: protein: recombinant; tags: N-terminal GST; dsDNA, one strand shown. The gist of the method:
as §1

Experiment [14] deals with ELF4 (Homo sapiens, UniProt Q99607 1-663). The following applies: protein: recombinant; tags: N-terminal GST; dsDNA, one strand shown. A digest of the protocol: as §1
Experiment [15] concerns the target T9, ELK4 (Homo sapiens, UniProt P28324-2 1-405).
T9 sequence: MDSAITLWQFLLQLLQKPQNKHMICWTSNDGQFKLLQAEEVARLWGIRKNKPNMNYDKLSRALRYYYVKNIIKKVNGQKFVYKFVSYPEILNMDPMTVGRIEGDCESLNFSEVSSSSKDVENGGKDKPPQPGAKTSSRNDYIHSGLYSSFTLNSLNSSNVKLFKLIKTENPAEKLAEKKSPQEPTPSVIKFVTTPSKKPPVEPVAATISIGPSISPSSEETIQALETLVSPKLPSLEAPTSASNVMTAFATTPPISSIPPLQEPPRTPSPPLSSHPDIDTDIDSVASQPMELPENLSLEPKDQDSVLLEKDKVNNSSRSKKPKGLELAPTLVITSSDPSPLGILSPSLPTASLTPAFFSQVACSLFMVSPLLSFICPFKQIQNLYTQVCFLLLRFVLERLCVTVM
Conditions: protein: recombinant; tags: N-terminal GST; dsDNA, one strand shown. The gist of the method: as §1

Experiment [16] concerns the target T10, ETV2 (Homo sapiens, UniProt O00321 1-342).
T10 sequence: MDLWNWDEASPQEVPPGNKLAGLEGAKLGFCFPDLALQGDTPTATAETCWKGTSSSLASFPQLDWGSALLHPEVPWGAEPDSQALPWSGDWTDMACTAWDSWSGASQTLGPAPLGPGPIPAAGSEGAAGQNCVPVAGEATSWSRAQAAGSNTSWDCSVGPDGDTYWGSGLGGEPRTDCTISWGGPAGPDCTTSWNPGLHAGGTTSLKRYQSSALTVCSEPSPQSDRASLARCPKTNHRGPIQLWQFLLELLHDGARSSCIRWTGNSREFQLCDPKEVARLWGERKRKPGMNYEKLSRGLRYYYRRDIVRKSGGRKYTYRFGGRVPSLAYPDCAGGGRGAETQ
The following applies: protein: recombinant; tags: N-terminal GST; dsDNA, one strand shown. A digest of the protocol: as §1

Experiment [17] has as its target T11, ELF3 (Homo sapiens, UniProt P78545 1-371).
T11 sequence: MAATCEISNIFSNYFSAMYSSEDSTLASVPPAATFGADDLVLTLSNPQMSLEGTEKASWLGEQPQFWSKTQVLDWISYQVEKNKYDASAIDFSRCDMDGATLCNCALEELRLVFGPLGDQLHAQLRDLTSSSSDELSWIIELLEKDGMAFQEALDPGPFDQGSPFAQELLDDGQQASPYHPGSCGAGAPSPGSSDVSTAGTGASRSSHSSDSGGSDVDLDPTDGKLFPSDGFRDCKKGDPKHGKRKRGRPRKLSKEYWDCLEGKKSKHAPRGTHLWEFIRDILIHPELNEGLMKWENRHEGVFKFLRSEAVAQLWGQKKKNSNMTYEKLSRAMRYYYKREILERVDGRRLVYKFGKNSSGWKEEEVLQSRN
Conditions: protein: recombinant; tags: N-terminal GST; dsDNA, one strand shown. A digest of the protocol:
as §1

The target of experiment [18] is CRX (Homo sapiens, UniProt O43186 1-299). Conditions: protein: recombinant; tags: N-terminal GST; dsDNA, one strand shown. The gist of the method: as §1
In experiment [19] the target is ETV1 (Homo sapiens, UniProt P50549 1-477). Conditions: protein: recombinant; tags: N-terminal GST; dsDNA, one strand shown. The gist of the method:
as §1

Sequence of HSF1 (Q00613 whole entry): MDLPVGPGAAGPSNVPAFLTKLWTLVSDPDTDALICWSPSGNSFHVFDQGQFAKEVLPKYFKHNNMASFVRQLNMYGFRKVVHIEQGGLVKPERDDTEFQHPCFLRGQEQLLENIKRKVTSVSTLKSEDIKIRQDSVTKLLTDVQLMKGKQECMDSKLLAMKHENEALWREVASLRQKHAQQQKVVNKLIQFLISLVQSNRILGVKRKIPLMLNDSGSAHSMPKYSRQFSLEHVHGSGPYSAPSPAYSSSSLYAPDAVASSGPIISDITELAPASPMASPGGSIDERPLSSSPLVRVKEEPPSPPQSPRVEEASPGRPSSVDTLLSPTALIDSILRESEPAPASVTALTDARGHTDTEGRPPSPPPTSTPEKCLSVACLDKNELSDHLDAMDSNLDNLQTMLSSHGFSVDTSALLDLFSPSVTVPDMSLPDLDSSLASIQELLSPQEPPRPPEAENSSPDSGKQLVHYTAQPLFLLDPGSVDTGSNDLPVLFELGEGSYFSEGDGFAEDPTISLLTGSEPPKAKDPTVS
Sequence of ELF1 (P32519 whole entry): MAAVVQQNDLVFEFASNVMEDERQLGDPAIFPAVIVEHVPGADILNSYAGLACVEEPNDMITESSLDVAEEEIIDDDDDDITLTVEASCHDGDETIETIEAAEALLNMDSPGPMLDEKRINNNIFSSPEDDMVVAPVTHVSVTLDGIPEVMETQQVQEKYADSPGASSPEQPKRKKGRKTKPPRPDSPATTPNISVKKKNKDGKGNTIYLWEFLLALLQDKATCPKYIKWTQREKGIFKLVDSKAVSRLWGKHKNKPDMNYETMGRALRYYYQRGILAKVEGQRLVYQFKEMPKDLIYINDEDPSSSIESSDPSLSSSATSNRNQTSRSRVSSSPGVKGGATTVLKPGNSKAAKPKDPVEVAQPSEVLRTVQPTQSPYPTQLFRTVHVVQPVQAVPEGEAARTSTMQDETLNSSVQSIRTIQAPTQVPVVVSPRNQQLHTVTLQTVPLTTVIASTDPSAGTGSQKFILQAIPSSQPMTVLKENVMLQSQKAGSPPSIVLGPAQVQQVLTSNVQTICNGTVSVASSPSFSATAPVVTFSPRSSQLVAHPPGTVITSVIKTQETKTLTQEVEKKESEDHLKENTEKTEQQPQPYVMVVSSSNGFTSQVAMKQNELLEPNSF
Sequence of ELF4 (Q99607 whole entry): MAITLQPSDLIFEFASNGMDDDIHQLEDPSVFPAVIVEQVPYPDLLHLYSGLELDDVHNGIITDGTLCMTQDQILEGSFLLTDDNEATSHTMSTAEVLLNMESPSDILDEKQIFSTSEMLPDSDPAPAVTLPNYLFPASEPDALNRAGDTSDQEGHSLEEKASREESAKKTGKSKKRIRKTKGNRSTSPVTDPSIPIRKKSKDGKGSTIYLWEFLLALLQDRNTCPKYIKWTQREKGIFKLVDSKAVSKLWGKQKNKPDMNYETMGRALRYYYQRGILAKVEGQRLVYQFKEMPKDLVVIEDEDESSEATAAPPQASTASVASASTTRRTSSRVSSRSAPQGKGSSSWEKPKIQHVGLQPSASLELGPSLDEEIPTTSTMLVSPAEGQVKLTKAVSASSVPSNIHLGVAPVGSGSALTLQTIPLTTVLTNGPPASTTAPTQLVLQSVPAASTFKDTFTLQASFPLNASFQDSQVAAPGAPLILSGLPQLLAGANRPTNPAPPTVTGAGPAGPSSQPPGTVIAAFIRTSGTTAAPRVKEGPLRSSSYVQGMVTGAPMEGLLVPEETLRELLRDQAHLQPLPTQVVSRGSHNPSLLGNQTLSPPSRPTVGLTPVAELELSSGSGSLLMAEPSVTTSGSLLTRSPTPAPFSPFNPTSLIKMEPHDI
Sequence of CRX (O43186 whole entry): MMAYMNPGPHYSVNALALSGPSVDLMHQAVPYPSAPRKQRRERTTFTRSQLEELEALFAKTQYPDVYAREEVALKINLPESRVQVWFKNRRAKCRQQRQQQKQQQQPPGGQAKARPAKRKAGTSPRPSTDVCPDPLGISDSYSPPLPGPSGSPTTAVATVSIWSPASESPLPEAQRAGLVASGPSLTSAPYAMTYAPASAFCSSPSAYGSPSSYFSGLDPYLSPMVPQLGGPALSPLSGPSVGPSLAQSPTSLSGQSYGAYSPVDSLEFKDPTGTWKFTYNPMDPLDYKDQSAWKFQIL
Sequence of ETV1 (P50549 whole entry): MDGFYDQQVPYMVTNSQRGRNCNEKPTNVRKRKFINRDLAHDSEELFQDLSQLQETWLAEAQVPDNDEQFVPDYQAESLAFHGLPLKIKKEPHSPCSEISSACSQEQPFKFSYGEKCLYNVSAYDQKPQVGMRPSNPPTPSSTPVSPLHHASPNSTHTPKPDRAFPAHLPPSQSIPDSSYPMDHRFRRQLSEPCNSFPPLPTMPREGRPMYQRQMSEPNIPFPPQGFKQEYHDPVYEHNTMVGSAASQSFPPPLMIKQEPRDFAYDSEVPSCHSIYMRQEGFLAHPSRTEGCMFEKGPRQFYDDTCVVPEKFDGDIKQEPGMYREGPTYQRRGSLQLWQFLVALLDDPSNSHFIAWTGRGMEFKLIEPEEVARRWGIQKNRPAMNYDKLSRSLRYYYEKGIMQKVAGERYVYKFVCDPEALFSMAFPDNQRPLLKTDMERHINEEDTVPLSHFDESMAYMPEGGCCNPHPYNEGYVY
Sequence of SPIB (Q01892 whole entry): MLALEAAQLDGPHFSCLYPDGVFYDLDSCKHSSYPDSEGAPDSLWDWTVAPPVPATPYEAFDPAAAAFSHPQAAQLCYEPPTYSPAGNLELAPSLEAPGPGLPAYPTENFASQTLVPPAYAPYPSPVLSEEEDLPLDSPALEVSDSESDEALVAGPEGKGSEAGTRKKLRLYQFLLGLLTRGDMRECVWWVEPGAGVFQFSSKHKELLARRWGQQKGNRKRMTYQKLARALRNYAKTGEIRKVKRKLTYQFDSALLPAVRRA
Sequence of ETV5 (P41161 whole entry): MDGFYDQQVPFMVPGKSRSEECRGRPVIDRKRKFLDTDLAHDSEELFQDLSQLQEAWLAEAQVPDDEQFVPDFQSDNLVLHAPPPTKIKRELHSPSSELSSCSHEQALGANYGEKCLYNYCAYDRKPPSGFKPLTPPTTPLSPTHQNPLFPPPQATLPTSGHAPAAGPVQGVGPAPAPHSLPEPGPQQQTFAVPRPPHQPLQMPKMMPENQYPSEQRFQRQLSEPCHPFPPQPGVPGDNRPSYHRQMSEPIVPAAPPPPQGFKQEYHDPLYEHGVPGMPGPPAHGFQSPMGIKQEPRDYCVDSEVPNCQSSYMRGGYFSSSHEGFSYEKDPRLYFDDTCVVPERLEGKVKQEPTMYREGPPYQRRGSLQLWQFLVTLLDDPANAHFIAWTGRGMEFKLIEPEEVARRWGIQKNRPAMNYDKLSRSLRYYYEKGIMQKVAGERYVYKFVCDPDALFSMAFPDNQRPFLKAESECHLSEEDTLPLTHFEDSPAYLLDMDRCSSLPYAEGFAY

Turning to TGCGAA, the binding signal in experiment [1] is 1.21 fold enrichment (6-mer frequency, TF over GST control); in experiment [2], 1.2 fold enrichment (6-mer frequency, TF over GST control); in experiment [3], 1.07 fold enrichment (6-mer frequency, TF over GST control); in experiment [4], 1.16 fold enrichment (6-mer frequency, TF over GST control); in experiment [5], 1.23 fold enrichment (6-mer frequency, TF over GST control); in [6], 1.18 fold enrichment (6-mer frequency, TF over GST control). The binding signal in experiment [7] was 1.26 fold enrichment (6-mer frequency, TF over GST control); in experiment [8], 1.22 fold enrichment (6-mer frequency, TF over GST control); in experiment [9], 1.07 fold enrichment (6-mer frequency, TF over GST control); in experiment [10] it was 1.14 fold enrichment (6-mer frequency, TF over GST control); in experiment [11], 1.23 fold enrichment (6-mer frequency, TF over GST control); in experiment [12] it was 1.21 fold enrichment (6-mer frequency, TF over GST control). The binding signal was 1.02 fold enrichment (6-mer frequency, TF over GST control) in [13]; 1.21 fold enrichment (6-mer frequency, TF over GST control) in experiment [14]; 1.19 fold enrichment (6-mer frequency, TF over GST control) in experiment [15]; 1.18 fold enrichment (6-mer frequency, TF over GST control) in [16]; 1.14 fold enrichment (6-mer frequency, TF over GST control) in [17]; 1.06 fold enrichment (6-mer frequency, TF over GST control) in experiment [18]. For the same sequence, the binding signal in experiment [19] was 1.19 fold enrichment (6-mer frequency, TF over GST control).
